# Data published in PubChem BioAssay (Tox21).
# “And” between values parts separate entries of the source, which are not always exact repeats. Identical values can stand only once. Records with an inconclusive call do not appear. Where a call stands in place of a potency, no number is given. Where a structure was tested more than once in an assay, its records may differ in their call. The source made the active and inactive calls. The call rests on the fitted dose curve; in most records, active means well fitted curve in the direction sought with a large enough effect in the repeat runs; inconclusive means weak or mixed curves; inactive means no such curve, though single readings can be large; an effect the other way counts as inactive or inconclusive.
# Assays:
# [1] = qHTS RealTime-Glo MT Cell Viability Assay in HEK293 cells - 40 hour (AID 1224874); settings: RealTime-Glo luminescence; max response: stronger effect = lower value; further: nearly all actives have a fitted effect of over 50% in size; further: potency means the concentration at half of the fitted maximal effect
# In short: (§1)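 Luminescence, which tracks viable cell number through reduction of the prosubstrate to a NanoLuc substrate, was read over continuous 37 C culture. Cells (600/well) were premixed with reagent and rested 5 h before 23 nL of compound in DMSO was pinned.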
# [2] = A CellTox Green Cytotoxicity Assay to monitor cytotoxicity in HEK293 cells - 24 hour (AID 1224875); further: series mostly up to about 77 µM; nearly all actives have a fitted effect of over 45% in size
# In short: (§2)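 Fluorescence from a DNA-binding dye excluded by viable cells was measured repeatedly in the same HEK293 wells (600 cells/well) during continuous compound exposure at 37 C. Each assay gives one read point: 0, 8, 16, 24, 32 or 40 h.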
# [3] = A CellTox Green Cytotoxicity Assay to monitor cytotoxicity in HepG2 cells - 16 hour (AID 1224876); further: nearly all actives have a fitted effect of over 45% in size; further: potency means the concentration at half of the fitted maximal effect
# In short: (§3)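 Real-time cytotoxicity: fluorescence of a cell-impermeant cyanine dye binding DNA of dead HepG2 cells, measured repeatedly (0–40 h) during compound exposure at 37 C. Cells seeded 600/well with reagent, dosed after 5 h.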
# [4] = qHTS RealTime-Glo MT Cell Viability Assay in HepG2 cells - 32 hour (AID 1224877); further: nearly all actives have a fitted effect of over 55% in size
# In short: (§4)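 Viability was tracked continuously by NanoLuc luminescence from prosubstrate reduced by living HepG2 cells, at successive time points over 40 h of compound exposure. Cells with reagent were preincubated 5 h at 37 °C before compound addition.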
# [5] = A CellTox Green Cytotoxicity Assay to monitor cytotoxicity in HepG2 cells - 24 hour (AID 1224878); further: nearly all actives have a fitted effect of over 45% in size; further: potency means the concentration at half of the fitted maximal effect
# In short: as §3
# [6] = A CellTox Green Cytotoxicity Assay to monitor cytotoxicity in HepG2 cells - 40 hour (AID 1224879); further: nearly all actives have a fitted effect of over 40% in size; further: potency means the concentration at half of the fitted maximal effect
# In short: as §3
# [7] = qHTS RealTime-Glo MT Cell Viability Assay in HEK293 cells - 0 hour (AID 1224880); further: top concentration of the series differs between compounds; nearly all actives have a fitted effect of over 45% in size
# In short: as §1
# [8] = A CellTox Green Cytotoxicity Assay to monitor cytotoxicity in HEK293 cells - 32 hour (AID 1224881); further: nearly all actives have a fitted effect of over 40% in size; further: potency means the concentration at half of the fitted maximal effect
# In short: as §2
# [9] = A CellTox Green Cytotoxicity Assay to monitor cytotoxicity in HepG2 cells - 0 hour (AID 1224882); further: nearly all actives have a fitted effect of over 35% in size
# In short: as §3
# [10] = A CellTox Green Cytotoxicity Assay to monitor cytotoxicity in HepG2 cells - 32 hour (AID 1224883); further: nearly all actives have a fitted effect of over 50% in size; further: potency means the concentration at half of the fitted maximal effect
# In short: as §3
# [11] = A CellTox Green Cytotoxicity Assay to monitor cytotoxicity in HEK293 cells - 8 hour (AID 1224884); further: nearly all actives have a fitted effect of over 35% in size
# In short: as §2
# [12] = qHTS RealTime-Glo MT Cell Viability Assay in HepG2 cells - 16 hour (AID 1224885); further: nearly all actives have a fitted effect of over 50% in size
# In short: as §4
# [13] = qHTS RealTime-Glo MT Cell Viability Assay in HEK293 cells - 24 hour (AID 1224886); further: nearly all actives have a fitted effect of over 50% in size; further: potency means the concentration at half of the fitted maximal effect
# In short: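 Viability tracked continuously by luminescence as live cells reduce a prosubstrate for NanoLuc; HEK293 cells preincubated 5 h, compound-treated at 37 C, and read at 0, 8, 16, 24, 32 and 40 h.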
# [14] = qHTS RealTime-Glo MT Cell Viability Assay in HEK293 cells - 8 hour (AID 1224887)
# In short: as §1
# [15] = A CellTox Green Cytotoxicity Assay to monitor cytotoxicity in HEK293 cells - 16 hour (AID 1224888); further: nearly all actives have a fitted effect of over 35% in size
# In short: as §2
# [16] = qHTS RealTime-Glo MT Cell Viability Assay in HepG2 cells - 0 hour (AID 1224889); further: nearly all actives have a fitted effect of over 50% in size
# In short: as §4
# [17] = A CellTox Green Cytotoxicity Assay to monitor cytotoxicity in HepG2 cells - 8 hour (AID 1224890); further: nearly all actives have a fitted effect of over 45% in size
# In short: as §3
# [18] = qHTS assay to identify small molecule antagonists of the estrogen receptor alpha (ER-alpha) signaling pathway using the BG1 cell line in the presence of 0.1 nM 17-beta-estradiol - cell viability counter screen (AID 1259241); further: nearly all actives have a fitted effect of over 40% in size
# In short: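 VM7Luc4E2, 4,000 cells/well, phenol red-free medium + 10% charcoal-stripped FBS; 24 hr plating; cpd + 0.1 nM E2 final, 22 hr 37C/5% CO2; CellTiter-Fluor 30 min, fluorescence.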
# [19] = target: Androgen receptor (Homo sapiens) (UniProt P10275); assay: qHTS assay to identify small molecule antagonists of the androgen receptor (AR) signaling pathway using the MDA cell line in the presence of 0.5 nM R1881 (AID 1259243); further: nearly all actives have a fitted effect of over 50% in size
# In short: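 Luminescent reporter readout (ONE-Glo, 30 min, room temperature) after 16 hr co-treatment of MDA-kb2 cells with test compounds and 0.5 nM R1881 final, at 37C without CO2. The MMTV-driven luciferase responds to both AR and GR.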
# [20] = qHTS assay to identify small molecule antagonists of the androgen receptor (AR) signaling pathway using the MDA cell line in the presence of 0.5 nM R1881 - cell viability counter screen (AID 1259242); further: nearly all actives have a fitted effect of over 45% in size
# In short: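 Live-cell protease activity was measured by CellTiter-Fluor fluorescence after 30 min. Before that, MDA-kb2 MMTV-luciferase cells had 16 hr at 37C without CO2, exposed to test compounds and 0.5 nM R1881 final.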
# Androgen receptor (Homo sapiens), sequence (P10275 whole entry, looked up): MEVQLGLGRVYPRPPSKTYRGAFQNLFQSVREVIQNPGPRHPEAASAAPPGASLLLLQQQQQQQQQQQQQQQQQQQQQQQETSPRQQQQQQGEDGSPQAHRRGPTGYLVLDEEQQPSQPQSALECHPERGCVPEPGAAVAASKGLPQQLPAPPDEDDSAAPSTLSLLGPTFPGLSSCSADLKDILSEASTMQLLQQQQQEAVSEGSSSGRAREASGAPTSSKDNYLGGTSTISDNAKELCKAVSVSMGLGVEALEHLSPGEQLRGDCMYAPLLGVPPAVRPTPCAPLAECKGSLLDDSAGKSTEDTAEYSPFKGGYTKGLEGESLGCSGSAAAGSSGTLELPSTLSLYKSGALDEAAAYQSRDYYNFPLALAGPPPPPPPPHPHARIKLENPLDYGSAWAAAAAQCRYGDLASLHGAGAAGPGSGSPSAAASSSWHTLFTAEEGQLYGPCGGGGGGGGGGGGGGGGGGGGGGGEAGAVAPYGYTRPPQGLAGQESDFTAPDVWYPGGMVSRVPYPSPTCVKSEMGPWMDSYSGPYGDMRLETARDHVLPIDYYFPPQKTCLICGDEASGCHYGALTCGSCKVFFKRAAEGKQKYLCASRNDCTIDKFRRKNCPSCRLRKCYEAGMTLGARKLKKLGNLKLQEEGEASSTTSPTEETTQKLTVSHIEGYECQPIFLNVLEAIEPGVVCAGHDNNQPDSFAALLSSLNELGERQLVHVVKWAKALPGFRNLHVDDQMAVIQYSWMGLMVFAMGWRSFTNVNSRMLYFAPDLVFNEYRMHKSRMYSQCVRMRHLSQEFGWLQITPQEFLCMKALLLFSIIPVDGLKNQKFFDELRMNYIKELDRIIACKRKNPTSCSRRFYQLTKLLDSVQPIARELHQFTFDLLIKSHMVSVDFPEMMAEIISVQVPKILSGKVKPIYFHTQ
smiles,measurement,setting,value
CC[C@H](C)C(=O)O[C@H]1C[C@@H](C)C=C2C=C[C@H](C)[C@H](CC[C@@H]3C[C@@H](O)CC(=O)O3)[C@H]21,max response,[1],-8.74% (inactive) and -19.2% (inactive)
same,Potency,[2],inactive
same,Potency,[3],49.6 µM (active) and inactive and 16.9 µM (active)
same,outcome,[4],inactive
same,Potency,[5],24.9 µM (active) and 10.7 µM (active)
same,Potency,[6],7.01 µM (active) and 21.8 µM (active) and 9.52 µM (active)
same,Potency,[7],inactive
same,Potency,[8],inactive
same,outcome,[9],inactive
same,Potency,[10],11.1 µM (active) and 17.3 µM (active) and 9.52 µM (active)
same,outcome,[11],inactive
same,outcome,[12],inactive
same,Potency,[13],inactive
same,Potency,[14],inactive
same,outcome,[15],inactive
same,Potency,[16],inactive
same,Potency,[17],inactive
CC(c1cc2ccccc2s1)N(O)C(N)=O (stereo not given),max response,[1],-14.9% (inactive) and -8.57% (inactive)
same,Potency,[2],inactive
same,Potency,[3],inactive
same,outcome,[4],inactive
same,Potency,[5],inactive
same,Potency,[6],inactive
same,Potency,[7],inactive
same,Potency,[8],inactive
same,outcome,[9],inactive
same,Potency,[10],inactive
same,outcome,[11],inactive
same,outcome,[12],inactive
same,Potency,[13],inactive
same,Potency,[14],inactive
same,outcome,[15],inactive
same,Potency,[16],inactive
same,Potency,[17],inactive
same,Potency,[18],inactive
same,Potency,[19],inactive
C=C(C)C(=O)O[C@H]1C[C@@H]2CC[C@@]1(C)C2(C)C,Potency,[1],15.4 µM (active)
same,max response,[1],2.39% (inactive)
same,Potency,[2],inactive
same,Potency,[3],inactive
same,outcome,[4],inactive
same,Potency,[5],4.87 µM (active) and inactive
same,Potency,[6],7.71 µM (active) and inactive
same,Potency,[7],inactive
same,Potency,[8],10.9 µM (active) and inactive
same,outcome,[9],inactive
same,Potency,[10],6.87 µM (active) and inactive
same,outcome,[11],inactive
same,outcome,[12],inactive
same,Potency,[13],15.4 µM (active) and inactive
same,Potency,[14],inactive
same,outcome,[15],inactive
same,Potency,[16],inactive
same,Potency,[17],inactive
same,outcome,[20],inactive
CCCCCCOCCO,max response,[1],-2.7% (inactive) and 0.672% (inactive)
same,Potency,[2],inactive
same,Potency,[3],inactive
same,outcome,[4],inactive
same,Potency,[5],inactive
same,Potency,[6],inactive
same,Potency,[7],inactive
same,Potency,[8],inactive
same,outcome,[9],inactive
same,Potency,[10],inactive
same,outcome,[11],inactive
same,outcome,[12],inactive
same,Potency,[13],inactive
same,Potency,[14],inactive
same,outcome,[15],inactive
same,Potency,[16],inactive
same,Potency,[17],inactive
same,Potency,[18],inactive
same,outcome,[20],inactive
c1ccc(OCCOc2ccccc2)cc1,max response,[1],-0.0252% (inactive) and -0.384% (inactive)
same,Potency,[2],inactive
same,Potency,[3],inactive
same,outcome,[4],inactive
same,Potency,[5],inactive
same,Potency,[6],inactive
same,Potency,[7],inactive
same,Potency,[8],inactive
same,outcome,[9],inactive
same,Potency,[10],inactive
same,outcome,[11],inactive
same,outcome,[12],inactive
same,Potency,[13],inactive
same,Potency,[14],inactive
same,outcome,[15],inactive
same,Potency,[16],inactive
same,Potency,[17],inactive
OCCOCCN1CCN(C2=Nc3ccccc3Sc3ccccc32)CC1,Potency,[1],9.52 µM (active)
same,max response,[1],-19.6% (inactive)
same,Potency,[2],inactive
same,Potency,[3],inactive
same,outcome,[4],inactive
same,Potency,[5],inactive
same,Potency,[6],inactive
same,Potency,[7],inactive
same,Potency,[8],inactive
same,outcome,[9],inactive
same,Potency,[10],inactive
same,outcome,[11],inactive
same,outcome,[12],inactive
same,Potency,[13],inactive
same,Potency,[14],inactive
same,Potency,[16],inactive
same,Potency,[17],inactive
same,Potency,[18],inactive
same,outcome,[20],inactive
COS(C)(=O)=O,max response,[1],0.0927% (inactive) and -3.51% (inactive)
same,Potency,[2],inactive
same,Potency,[3],inactive
same,outcome,[4],inactive
same,Potency,[5],inactive
same,Potency,[6],inactive
same,Potency,[7],inactive
same,Potency,[8],inactive
same,outcome,[9],inactive
same,Potency,[10],inactive
same,outcome,[11],inactive
same,outcome,[12],inactive
same,Potency,[13],inactive
same,Potency,[14],inactive
same,outcome,[15],inactive
same,Potency,[16],inactive
same,Potency,[17],inactive
CCCCCCCCCCCCc1ccccc1,max response,[1],7.72% (inactive) and -4.38% (inactive)
same,Potency,[2],inactive
same,Potency,[3],inactive
same,outcome,[4],inactive
same,Potency,[5],inactive
same,Potency,[6],inactive
same,Potency,[7],inactive
same,Potency,[8],inactive
same,outcome,[9],inactive
same,Potency,[10],inactive
same,outcome,[11],inactive
same,outcome,[12],inactive
same,Potency,[13],inactive
same,Potency,[14],inactive
same,outcome,[15],inactive
same,Potency,[16],inactive
same,Potency,[17],inactive
same,Potency,[18],inactive
same,outcome,[20],inactive
CCN(CC)c1ccc(C(=O)c2ccccc2C(=O)O)c(O)c1,max response,[1],-1.39% (inactive) and 2.11% (inactive)
same,Potency,[2],inactive
same,Potency,[3],inactive
same,outcome,[4],inactive
same,Potency,[5],inactive
same,Potency,[6],inactive
same,Potency,[7],inactive
same,Potency,[8],inactive
same,outcome,[9],inactive
same,Potency,[10],inactive
same,outcome,[11],inactive
same,outcome,[12],inactive
same,Potency,[13],inactive
same,Potency,[14],inactive
same,outcome,[15],inactive
same,Potency,[16],inactive
same,Potency,[17],inactive
same,Potency,[18],inactive
same,outcome,[20],inactive
O=C(O)CCCC[C@@H]1SC[C@@H]2NC(=O)N[C@@H]21,max response,[1],6.98% (inactive) and 0.709% (inactive)
same,Potency,[2],inactive
same,Potency,[3],inactive
same,outcome,[4],inactive
same,Potency,[5],inactive
same,Potency,[6],inactive
same,Potency,[7],inactive
same,Potency,[8],inactive
same,outcome,[9],inactive
same,Potency,[10],inactive
same,outcome,[11],inactive
same,outcome,[12],inactive
same,Potency,[13],inactive
same,Potency,[14],inactive
same,outcome,[15],inactive
same,Potency,[16],inactive
same,Potency,[17],inactive
same,Potency,[18],inactive
CC1=CCC2CC1C2(C)C (stereo not given),max response,[1],-11.4% (inactive) and 10.5% (inactive)
same,Potency,[2],inactive
same,Potency,[3],inactive
same,outcome,[4],inactive
same,Potency,[5],inactive
same,Potency,[6],inactive
same,Potency,[7],inactive
same,Potency,[8],inactive
same,outcome,[9],inactive
same,Potency,[10],inactive
same,outcome,[11],inactive
same,outcome,[12],inactive
same,Potency,[13],inactive
same,Potency,[14],inactive
same,outcome,[15],inactive
same,Potency,[16],inactive
same,Potency,[17],inactive
same,Potency,[18],inactive
Cc1cc(C)c(C)cc1C,max response,[1],0.583% (inactive) and -29% (inactive)
same,Potency,[2],inactive
same,Potency,[3],inactive
same,outcome,[4],inactive
same,Potency,[5],inactive
same,Potency,[6],inactive
same,Potency,[7],inactive
same,Potency,[8],inactive
same,outcome,[9],inactive
same,Potency,[10],inactive
same,outcome,[11],inactive
same,outcome,[12],inactive
same,Potency,[13],inactive
same,Potency,[14],inactive
same,outcome,[15],inactive
same,Potency,[16],inactive
same,Potency,[17],inactive
same,Potency,[18],inactive
same,outcome,[20],inactive
